This is an account of results in PubChem BioAssay.

This experiment deals with Concanavalin-A (Canavalia ensiformis) (UniProt P02866). Kind of experiment: compounds binding concanavalin A lectin – biochemical, small-molecule microarray, Alexa647 label, 635 nm, artefact control for SMM control protein annotation, primary screen (AID 1127).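 Also: z combines 667 nm emission intensity with signal-to-noise across three replicate slides.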 To be noted: ConA-A647 binding fluorescence, higher = more signal.
Chain of Concanavalin-A (Canavalia ensiformis) (P02866 whole entry, looked up): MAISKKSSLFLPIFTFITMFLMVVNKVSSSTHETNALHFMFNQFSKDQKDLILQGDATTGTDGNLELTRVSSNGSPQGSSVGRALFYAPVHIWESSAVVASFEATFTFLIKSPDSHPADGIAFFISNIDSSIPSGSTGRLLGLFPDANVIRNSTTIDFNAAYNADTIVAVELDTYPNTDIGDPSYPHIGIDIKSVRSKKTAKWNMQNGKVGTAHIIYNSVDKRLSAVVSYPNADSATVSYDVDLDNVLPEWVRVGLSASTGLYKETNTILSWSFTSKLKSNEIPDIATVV
Molecule `COC(=O)[C@@]1(Cc2ccc(OC)cc2)[C@@H]2[C@@H](CC(=O)[C@H]2CC(=O)C(=O)N(C)C)CN1C(=O)c1ccccc1` came in with a composite z-score of 1.13. Then `COC(=O)C(CC#Cc1ccc2c(c1)[C@]1(C(=O)N2)[C@H](C(=O)N2CCCCCCC2)[C@H]2C(=O)O[C@H](c3ccccc3)[C@H](c3ccccc3)N2[C@@H]1c1ccc(OCCO)cc1)C(=O)OC`, with 1.18; and `COc1ccc(CCNC(=O)[C@@]2(c3ccc([N+](=O)[O-])cc3)CC(=O)N(C3CCCCC3)[C@@H]2c2ccc(CO)cc2I)cc1`, with 0.754.

On to `COc1c(C)cc(-c2cc3c(c(CCc4ccccc4)n2)[Si](C(C)C)(C(C)C)O[C@H]3c2ccccc2)cc1C`, for which the composite z-score is 0.398. Then `CCCCC(=C=CC[C@@H](O)c1ccccc1OCCO)C[C@@H](O)c1ccccn1`, with 0.287; and `[N-]=[N+]=NCc1ccccc1C[C@]1(C(=O)N2CCCCC2)COC(c2ccc(OCCCO)cc2)=N1`, with 0.984. In turn, `COc1cccc(C)c1NC(=O)O[C@H]1[C@H](OC(=O)Nc2ccccc2-c2ccccc2)[C@@H](OC(=O)Nc2ccccc2-c2ccccc2)[C@@H](OC)O[C@@H]1CO` came in with a composite z-score of 1.02. Then `O=C1C2C=CC(C(O)c3ccccn3)N(Nc3ccc([N+](=O)[O-])cc3)C2C(=O)N1c1ccccc1` (stereo unspecified), with 1.13; and `CCOC(=O)C1=C[C@@H](C(C)(C)C)N(S(=O)(=O)c2ccc(C)cc2)[C@H]1c1ccc(OC)cc1`, with 1.14. Regarding `O=C1NC(=O)C2C1C=CC(C(O)C(c1ccccc1)c1ccccc1)N2Nc1ccccn1` (stereo unspecified), the composite z-score was -0.516. Consider `CCCCCCc1nc(-c2ccc(OC)nc2)c(C)c2c1[Si](C(C)C)(C(C)C)OC2`, for which the composite z-score was -0.141. Then `CC(C)Cc1ccc(CN2CC[C@@H](NC(=O)c3ccccc3)C2)cc1`, with -0.52; and `COCCOC(=O)N1C(=O)[C@@]2(c3cc(C#CC4=CCCCC4)ccc31)[C@H](c1ccc(O)cc1)N1[C@H](c3ccccc3)[C@H](c3ccccc3)OC(=O)[C@H]1[C@@H]2C(=O)N1CCc2cc(OC)c(OC)cc2C1`, with 0.753. Then `Cc1ccc(S(=O)(=O)N2[C@@H](c3ccccc3)C(C(=O)O)=CC[C@H]2c2ccc(F)cc2)cc1`, with -0.177; and `COc1ccc([Si](C)(C)[C@H]2[C@H](CC(=O)N3CCC[C@H]3CO)O[C@@]3(C(=O)N(Cc4cccc(N5CCCCC5=O)c4)c4ccccc43)[C@@H]2C)cc1`, with 1.13. Then `[N-]=[N+]=Nc1ccccc1C[C@@]1(C(=O)NCc2ccccc2)N=C(c2ccc(OCCCO)cc2)O[C@@H]1c1ccccc1`, with 0.775; and `[N-]=[N+]=NCc1ccccc1[C@H]1OC(c2ccc(OCCCO)cc2)=N[C@@]1(CCS(=O)(=O)c1ccccc1)C(=O)O`, with 0.399. `CCOC(=O)C[C@H]1[C@H](OC(=O)c2cc3ccccc3oc2=O)[C@@H](NC(=O)Cc2ccc(OC)cc2)c2cc(OCCCO)ccc2N1C(=O)Cc1ccc(OC)cc1` displayed a composite z-score of 0.817. Take `C=C(C(=O)CC[C@@H](OC(=O)c1ccccc1-c1ccccc1C(=O)O)c1cccc(OCCO)c1)C(C)C`: the composite z-score is -0.539. Then `COC(=O)[C@@]1(Cc2ccc(F)cc2)[C@@H]2C(=CC(=O)[C@H]2CC(=O)C(=O)N2CCCC2)CN1C(=O)c1ccccc1`, with 0.455; and `CC(C)(C)OC(=O)CC[C@]1(C(N)=O)N=C(c2ccc(OCCCO)cc2)O[C@H]1c1ccccc1N=[N+]=[N-]`, with 0.741.

`COc1ccc([Si](C)(C)[C@@H]2[C@@H](CC(=O)N3CCC[C@H]3CO)O[C@]3(C(=O)N(Cc4cccc(N5C(=O)c6cccc7cccc5c67)c4)c4ccccc43)[C@H]2C)cc1` displayed a composite z-score of 1.13.

As for `COC(=O)C(CC#Cc1ccc2c(c1)[C@]1(C(=O)N2)[C@H](c2ccccc2OCCO)N2[C@H](c3ccccc3)[C@H](c3ccccc3)OC(=O)[C@H]2[C@@H]1C(=O)N1CCN(c2ncccn2)CC1)C(=O)OC`, the composite z-score was 1.11. Then `COc1ccc(C(=O)Nc2ccc(CN3C(=O)[C@]4(O[C@H](CC(=O)N(CCO)Cc5ccccc5)[C@@H]([Si](C)(C)c5ccc(OC)cc5)[C@@H]4C)c4ccccc43)cc2)cc1`, with 0.905; and `COCCOC(=O)N1C(=O)[C@@]2(c3cc(C#CCCO)ccc31)[C@H](c1ccc(O)cc1)N1[C@H](c3ccccc3)[C@H](c3ccccc3)OC(=O)[C@H]1[C@@H]2C(=O)NC[C@H](O)c1ccccc1`, with 0.613. `COc1ccc(NN2C(C(O)c3ccccc3)C=CC3C(=O)N(C4CCCCC4)C(=O)C32)cc1` (stereo unspecified) registered a composite z-score of 1.12. Then `COc1ccc([Si](C)(C)[C@H]2[C@H](CC(=O)N(CCO)Cc3ccccc3)O[C@@]3(C(=O)N(Cc4ccc(N5C(=O)c6cccc7cccc5c67)cc4)c4ccccc43)[C@@H]2C)cc1`, with 1.16; and `COc1ccc([Si](C)(C)[C@H]2[C@H](CC(=O)N3CCC[C@H]3CO)O[C@@]3(C(=O)N(C)c4c(Br)cc(C)cc43)[C@@H]2C)cc1`, with 1.19; and `COCCOC(=O)N1C(=O)[C@@]2(c3cc(C#CCCO)ccc31)[C@H](C(=O)N1CCN(c3ncccn3)CC1)[C@H]1C(=O)O[C@H](c3ccccc3)[C@H](c3ccccc3)N1[C@@H]2c1ccc(OCCO)cc1`, with 1.12. Then `COc1ccc([Si](C)(C)[C@H]2[C@H](CCO)O[C@@]3(C(=O)N(Cc4ccccc4)c4ccc(NC(=O)[C@H](C)O)cc43)[C@@H]2C)cc1`, with 0.473.

The molecule `COc1cc(CO)cc(I)c1O[C@H]1C=C(C(=O)NCCO)C[C@@H](N(CCN2CCOCC2)C(=O)C2CCCO2)[C@@H]1O` (stereo partly specified) registered a composite z-score of -0.0855. Then `O=C(c1ccccc1)N1Cc2ccccc2C[C@@]2(N=C(c3ccc(OCCCO)cc3)O[C@H]2c2ccccc2)C1=O`, with 1.05; and `COCCCNC(=O)[C@@]1(Cc2ccccc2I)c2ccccc2C(=O)N(Cc2ccccc2OC)[C@H]1c1ccc(CO)cc1`, with 0.911; and `CN(C)C(=O)[C@]1(CCS(=O)(=O)c2ccccc2)N=C(c2ccc(OCCCO)cc2)O[C@@H]1c1ccccc1CN=[N+]=[N-]`, with 1.17. Then `C=CCC(OC(C)=O)[C@@H]1[C@@H](N(Cc2ccc(-c3ccccc3)cc2)C(=O)Cc2ccc(OC)cc2)c2cc(OCCCO)ccc2N1C(=O)c1ccc2ccccc2c1` (stereo partly specified), with 0.134; and `COc1cccc(C)c1NC(=O)O[C@H]1[C@H](OC(=O)Nc2ccccc2)[C@@H](OC(=O)Nc2ccccc2)[C@@H](OC)O[C@@H]1CO`, with 1.08.
